Assay outcomes from PubChem BioAssay.
Sampled rows, rich in hits. Any-hit rate of the full collection: about 1.3%.
NR2F2 inh – inhibitors of human COUP-TFII (NR2F2); P24468; HEK293T NGFI-A luciferase reporter, luminescence; inhibition, % at 8.6 µM; 370,000 compounds, 0.7% hits; AID 686940;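 active means inhibition above a per-plate cutoff, mean inhibition of test wells between control levels plus 3 SD, cut at about 38% in these data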;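 further: cells cotransfected with COUP-TFII expression vector driving the NGFI-A reporter; 0% = median of COUP-TF2 test wells and 100% = reporter-only cells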
SRC3 inh – inhibitors of human steroid receptor coactivator 3 (SRC3); Q9Y6Q9; 360,000 compounds, 0.17% hits; AID 588352; HEK293 GAL4-SRC3 luciferase reporter, luminescence; inhibition, % at 3.6 µM;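 active means inhibition above a per-campaign cutoff, the mean of all compounds plus 3 SD, cut at about 60% in these data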;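 further: 0% = DMSO-treated cells and 100% = gossypol-treated cells at 36 µM; higher means less SRC3-driven luciferase light from the GAL4 reporter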
SRC1 inh – inhibitors of human steroid receptor coactivator 1 (SRC1); inhibition, % at 3.6 µM; Q15788; AID 588354; HEK293 GAL4-SRC1 luciferase reporter, luminescence; 360,000 compounds, 0.12% hits;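 active means inhibition above the campaign mean plus 3 SD, with each screening campaign given its own cutoff, cut at about 60% in these data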;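 further: 0% = DMSO treated cells and 100% = gossypol at 36 µM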
LRH-1 inv ag – inverse agonists of human LRH-1 (NR5A2); HEK293T StAR-luciferase reporter, LRH-1 transfected, 24 h; inhibition, % at 3.6 µM; 360,000 compounds, 0.13% hits; AID 602396;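 active means inhibition above the mean inhibition of all tested compounds plus 3 SD, cut at about 73% in these data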;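 further: 0% = DMSO wells and 100% = reporter-only cells lacking LRH-1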
Target sequence (O00482 whole entry, looked up): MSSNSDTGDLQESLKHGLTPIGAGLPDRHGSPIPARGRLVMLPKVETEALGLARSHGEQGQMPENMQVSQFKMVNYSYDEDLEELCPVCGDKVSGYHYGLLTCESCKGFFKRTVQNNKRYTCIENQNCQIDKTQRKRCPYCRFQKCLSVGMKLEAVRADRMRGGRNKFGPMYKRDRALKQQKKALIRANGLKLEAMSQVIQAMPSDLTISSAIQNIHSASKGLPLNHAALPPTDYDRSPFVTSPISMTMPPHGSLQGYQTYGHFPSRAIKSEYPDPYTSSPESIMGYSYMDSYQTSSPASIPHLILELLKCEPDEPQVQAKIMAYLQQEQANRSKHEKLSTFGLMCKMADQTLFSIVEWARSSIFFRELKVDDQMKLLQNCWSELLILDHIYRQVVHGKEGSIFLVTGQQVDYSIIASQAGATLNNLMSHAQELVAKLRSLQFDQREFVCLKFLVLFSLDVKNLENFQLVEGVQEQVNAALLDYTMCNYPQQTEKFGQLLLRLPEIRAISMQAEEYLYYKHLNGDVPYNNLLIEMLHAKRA
NCOA2 inhibitor – human SRC2 (NCOA2) inhibition | AID 651957 | inhibition, % at 9 µM | HEK293 GAL4-SRC2 luciferase reporter, luminescence | 370,000 compounds, 0.17% hits;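 active means inhibition above the mean inhibition of all tested compounds plus 3 SD, set per campaign, cut at about 52% in these data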;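 further: 0% = DMSO treated cells and 100% = cells given Gossypol at 36 µM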
Gli-Sufu block – Gli-Sufu pathway antagonism; Sufu-KO-LIGHT fibroblasts, Gli luciferase reporter luminescence; inhibition, % at 5 µM; 340,000 compounds, 0.74% hits; AID 588413;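 active means inhibition above about 55%, limit read from the data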;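 further: 0% = DMSO-treated cells and 100% = wells with medium but no cells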
* hit, by the source's call; . = no result shown.

SMILES | NR2F2 inh | SRC3 inh | SRC1 inh | LRH-1 inv ag | NCOA2 inhibitor | Gli-Sufu block
CCn1c2ccccc2c2cc(Nc3cc(C)nc4ncnn34)ccc21 | -98 | 16 | -26 | 39 | 40 | 62*
Cc1cc(O)cc(=O)n1-c1cc(F)c(F)c(F)c1 | -8 | . | . | . | -2 | .
c1ccc(-n2ncc3c(NCCCN4CCOCC4)ncnc32)cc1 | -40 | -60 | -91 | -110 | -43 | -56
O=C(NCCNc1ccc(Cl)cc1[N+](=O)[O-])c1ccccc1F | -15 | -25 | -32 | -19 | -15 | -16
COc1cccc(/C=N/NC(=O)c2ccc(-c3ccccc3)cc2)c1O | 12 | 68* | 45 | 53 | 16 | 34
CCOc1ccccc1CNc1nnnn1C | -10 | -1 | 7 | 1 | -7 | .
CSCCC(Nc1ncnc2ccc(Br)cc12)C(=O)O (stereo not drawn) | 19 | 0 | 2 | 17 | 13 | -5
CN1/C(=C\C(=O)CSc2cccc[n+]2[O-])C(C)(C)c2ccccc21 | 1 | 7 | -3 | -14 | -11 | 27
CC1CCN(c2nc(-c3ccccc3O)nc3ccccc23)CC1 | 25 | 5 | -8 | 8 | 12 | 2
CC1CCC(C(C)C)C(OC(=O)C[n+]2cc(-c3ccc(Cl)cc3)n3c2CCCCC3)C1 (stereo not drawn) | 7 | 23 | 19 | 8 | 6 | 65*
CCN1c2ccccc2N(C)C1(C)c1ccccc1 (stereo not drawn) | . | 19 | 21 | 14 | . | 38
O=S(=O)(Nc1cc(Sc2cccc3cccnc23)c(O)c2ccccc12)c1ccc(F)cc1 | 17 | . | . | . | -175 | 96*
N=c1c2c(-c3ccccc3)c(-c3ccccc3)n(Cc3ccccc3)c2ncn1CCO | 15 | 69* | 52 | 50 | -52 | 9
C=CC(=O)Nc1ccc(Nc2nc(NC3CCC(N(C)C)CC3)nc3c2ncn3C(C)C)cc1 (stereo not drawn) | . | 84* | 86* | 97* | . | 52
C[N+]1(CC2COC3(CCCCC3)O2)CCCC1 (stereo not drawn) | -13 | 9 | -1 | 1 | 97* | -3
C=CCn1c(NCCc2ccccc2)nc2c1c(=O)n(C)c(=O)n2C | 22 | 35 | 23 | 24 | 25 | 4
CC1CN(CCCCOc2cccc(Oc3ccccc3)c2)CC(C)O1 (stereo not drawn) | 10 | 11 | -36 | 20 | -7 | 12
O=C(O)CCSc1ncnc2sc(-c3ccccc3)cc12 | 23 | 30 | 10 | 15 | 81* | 46
N=c1c2c(-c3ccccc3)c(-c3ccccc3)n(Cc3ccco3)c2ncn1CCCn1ccnc1 | 25 | 68* | 56 | 35 | -34 | 26
CCN1C/C(=C/c2cccc([N+](=O)[O-])c2)C(=O)/C(=C/c2cccc([N+](=O)[O-])c2)C1 | 19 | 12 | 17 | -11 | 21 | 58*
COCCNC(=S)N(C)[C@H]1C[C@H]2c3[nH]c4c(-c5ccc6c(c5)OCO6)cccc4c3CCN2C(=O)[C@H]1[C@H](C)O | 6 | . | . | . | 20 | .
COc1cc(C(C#N)N2CCCCC2)ccc1O (stereo not drawn) | 7 | -18 | -18 | 26 | 10 | 0
CCN1/C(=C/c2ccc3ccccc3[n+]2CC)C=Cc2ccccc21 | 75* | 87* | 68* | 98* | 12 | 92*
Cc1ccc(/C=C2\SC(=S)N(CCCC(=O)Nc3ccccc3C(=O)O)C2=O)cc1 | 15 | 18 | 23 | 5 | 66* | 22
Cc1ccc(S(=O)(=O)Nc2cccc3ncccc23)s1 | . | -47 | -132 | 25 | . | 85*
SMILES | NR2F2 inh | SRC3 inh | SRC1 inh | LRH-1 inv ag | NCOA2 inhibitor | Gli-Sufu block
O=C(Nc1nc(-c2cc(F)ccc2F)cs1)C1=NN(c2ccccc2)C(=O)CC1 | -1 | 0 | -9 | 0 | -15 | 6
S=C(Nc1ccc(Cl)cc1)NC1CC2CCCC(C1)N2C1CC1 (stereo not drawn) | 3 | 7 | -31 | -1 | 15 | 5
CCn1c(NCc2ccco2)nc2c1c(=O)n(C)c(=O)n2C | 2 | -7 | 10 | 9 | -11 | 8
CN(C)c1ccc(C(=O)OCc2ccccc2)cc1 | -28 | -23 | -33 | -38 | -59 | -39
CCCS(=O)(=O)Nc1ccc(Nc2c3ccccc3nc3ccccc23)c(OC)c1 | -68 | 70* | 66* | 33 | -25 | 79*
CON(Cc1ccccc1)S(=O)(=O)c1ccccc1Br | 11 | . | . | . | -25 | .
CC(C)(C)OC(=O)NCCCCCNC(=O)c1nc[nH]c1C(=O)NCc1ccc(CNC(=O)OC(C)(C)C)cc1 | 72* | 23 | 13 | 20 | 23 | 27
Cc1ccc2cc(CN(Cc3ccco3)S(=O)(=O)c3c(C)ccc4nsnc34)c(=O)[nH]c2c1 | -3 | -5 | -1 | -24 | 77* | 5
CCOc1ccccc1O[C@H](c1ccccc1)[C@H]1CNCCO1 | -8 | 57 | 70* | 53 | 15 | -3
CCc1c(C)[nH]n(-c2nc(-c3ccccc3)cs2)c1=O | -17 | -12 | -22 | -25 | -5 | -4
O=C(NN=Cc1c(O)ccc2ccccc12)c1ccncc1 | -13 | 75* | 41 | 91* | 40 | 87*
COC1=C(N)C(=O)c2nc(-c3nc(C(=O)O)c(C)c(-c4ccc(OC)c(OC)c4O)c3N)ccc2C1=O | . | . | . | . | . | 89*
COc1ccc2[nH]c3c(c2c1)CC(C)NC3=O (stereo not drawn) | 32 | 52 | 66* | 37 | 36 | -11
O=C(Nc1ccc(C(=O)O)cc1)Nc1ccc([N+](=O)[O-])cc1 | 0 | -61 | -1 | -18 | 6 | 13
COC(=O)[C@]12C[C@H](CC(=O)NCc3cccc4ccccc34)C(=O)N(Cc3ccc4c(c3)OCO4)C1=C[C@H](COCc1ccccc1)O[C@@H]2C | -12 | . | . | . | -4 | .
O=C1NC(=O)C2(CCOc3ccc(F)cc32)N1 (stereo not drawn) | 0 | . | . | . | -16 | .
CC(=O)Nc1ccc(NS(=O)(=O)c2ccc(-c3cnc(C4CC4)o3)cc2)cc1 | 5 | 9 | -36 | 28 | 15 | -9
COc1cc(-c2cnc3c(NC=O)cc(-c4ccc(N5CCN(C)CC5)cc4)cn23)cc(OC)c1OC | -88 | -86 | -63 | -72 | -25 | .
COc1cc(CC2COC(=O)C2Cc2ccc(O)c(OC)c2)ccc1O (stereo not drawn) | 36 | . | . | . | 13 | .
CSc1ncc(Cl)c(C(=O)Nc2nnc(SC)s2)n1 | 15 | 8 | 9 | 7 | -1 | -2
C[C@@H]1C=CCCO[C@]12C(=O)N(CC1CC1)c1cccc(Br)c12 | -7 | . | . | . | 12 | .
COC(=O)[C@]12C[C@H](CC(=O)NCC3CCCCC3)C(=O)N(CCC3=CCCCC3)C1=C[C@H](C(C)(C)C)O[C@@H]2C | 7 | . | . | . | 6 | .
Cc1cc(=O)oc2cc(O)cc(O)c12 | -5 | 1 | 9 | 13 | 11 | -1
C/C(=N\NC(=O)c1nnn(-c2nonc2N)c1CN(C)c1ccccc1)c1ccccn1 | . | 15 | -8 | -7 | . | 78*
COc1ccc(C(=O)NC2CC3CCCC(C2)N3CC(C)C)cc1 (stereo not drawn) | -14 | 5 | 2 | 9 | 95* | 20
